Laboratory results reported in PubChem BioAssay (NCI).
The panel holds about 83,000 compounds, 20% with a hit somewhere; the sample as a whole holds those more often.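 In brief: 96-well plates, 48 h treatment, single concentration, percent growth endpoint.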 Values without a mark were called inactive. The source made the active and inactive calls. Rule for the calls: active = growth percent below 10; inactive = the rest.

Columns and labels:
Test in all cases: NCI-60 one-dose screen, 48 h (100 = growth as untreated, 0 = no growth, -100 = all killed)
Conditions in all cases: 10 µM unless noted
[1] = system: NCI-H23 lung
[2] = system: NCI-H226 lung
[3] = system: NCI-H322M lung
[4] = system: HOP-62 NSCLC
[5] = system: NCI-H460 lung
[6] = system: HOP-92 NSCLC
[7] = system: NCI-H522 lung
[8] = system: A549/ATCC NSCLC
[9] = system: 786-0 renal
[10] = system: COLO 205 colon
[11] = system: DU-145 prostate
[12] = system: K-562 leukemia
[13] = system: MALME-3M melanoma
[14] = system: MDA-MB-231 breast
[15] = system: RXF 393 renal
[16] = system: SF-268 CNS
[17] = system: SF-295 CNS
[18] = system: SF-539 CNS
[19] = system: UACC-257 melanoma
[20] = system: M14 melanoma

SMILES	growth [1]	growth [2]	growth [3]	growth [4]	growth [5]	growth [6]	growth [7]	growth [8]	growth [9]	growth [10]	growth [11]	growth [12]	growth [13]	growth [14]	growth [15]	growth [16]	growth [17]	growth [18]	growth [19]	growth [20]
COc1ccc(C(=O)n2nc(/C=C/c3ccc(O)c(OC)c3)cc2/C=C/c2ccc(O)c(OC)c2)cc1	7.96% (active)	13%	11.7%	5.2% (active)	4.37% (active)	-10.7% (active)	-6.8% (active)	3.98% (active)	2.92% (active)	-66.2% (active)	16.6%	-6.97% (active)	3.93% (active)	12.5%	-54.8% (active)	6.45% (active)	6.61% (active)	-24.4% (active)	0.119% (active)	-15.1% (active)
COc1ccc(S(=O)(=O)Nc2cc(/C=C\c3cc(OC)c(OC)c(OC)c3)cc(OC)c2OC)cc1	36.2%	35.2%	27.1%	52.9%	8.41% (active)	20.1%	-21.4% (active)	21.2%	14%	-62.4% (active)	-0.291% (active)	7.33% (active)	81.5%	21%	40.9%	14%	19.4%	0.203% (active)	51.3%	15.9%
O=C(c1ccccc1)c1c(/C=C/c2ccccc2)c2ccccc2[nH]c1=O	94.2%	89.9%	82.8%	87.1%	114%	73%	83.4%	93.5%	92.2%	110%	115%	82.4%	98.3%	101%	78.9%	86.2%	95.6%	99.2%	95.6%	107%
COc1cc(/C=N\NC(=O)CN2CCN(c3cc4c(cc3F)c(=O)c(C(=O)N/N=C/c3cc(OC)c(OC)c(OC)c3)cn4C3CC3)CC2)cc(OC)c1OC	-36.4% (active)	-64.7% (active)	11.5%	-11.8% (active)	-23.3% (active)	-39% (active)	8.22% (active)	73.4%	54.9%	7.48% (active)	8.55% (active)	5.07% (active)	-15.8% (active)	-16.1% (active)	-3.67% (active)	-6.34% (active)	17.4%	-68.2% (active)	22.2%	18.2%
NC(N)=N/N=C/c1ccc(-c2ccc(-c3cc(Cl)cc(Cl)c3)s2)cc1	-39.2% (active)	87.1%	72.6%	25.2%	-35.7% (active)	30%	-0.199% (active)	-71.1% (active)	-83.5% (active)	-12.9% (active)	-45.9% (active)	-25.2% (active)	100%	-30.4% (active)	27.4%	73.5%	75.9%	-3.6% (active)	106%	93.9%
COc1ccc(-c2nc(/C=N/Nc3cc(C)nc4ccc(Br)cc34)c(C)o2)cc1	-41.9% (active)	-37.4% (active)	-96.2% (active)	64.5%	-80.6% (active)	-84.3% (active)	-58.4% (active)	-61% (active)	-81.5% (active)	-75.6% (active)	-90.2% (active)	-49.1% (active)	-84.6% (active)	-89.2% (active)	-90.9% (active)	-72.9% (active)	-90.4% (active)	-96.1% (active)	108%	1.07% (active)
COc1ccc(NC(=O)c2cc(OC)c(OC)c(OC)c2)cc1O	52.2%	99.9%	68.2%	35.1%	17.2%	37.4%	-41% (active)	48.6%	38.5%	40.4%	36.6%	27.7%	46.5%	58.5%	46.4%	44.1%	35.5%	21.5%	58.2%	36%
CCN(CC)CCCNc1nccc2ccc(Cl)cc12	107%	97.9%	104%	96.5%	103%	68.1%	102%	94.9%	104%	108%	113%	107%	111%	87%	97.6%	111%	100%	104%	91%	95%
C=C[C@@H]1C[C@@H]2Cc3ccccc3N1O2	98.9%	109%	112%	96.6%	107%	126%	120%	96.3%	104%	116%	120%	54.3%	125%	106%	119%	116%	99.8%	103%	97.7%	102%
Cc1nn(-c2ccc(Cl)cc2)c2ncnc(N/N=C/c3cccc([N+](=O)[O-])c3)c12	94.3%	104%	96.4%	107%	77.8%	20.4%	103%	104%	96.4%	95.3%	68.7%	17.4%	97.2%	102%	110%	58%	101%	106%	103%	
O=C(/C=C\c1cccc([N+](=O)[O-])c1)/C=C/c1cccc([N+](=O)[O-])c1	92.3%	105%	98.2%	97.2%	93.5%	84.3%	88.2%	97.1%	86.3%	103%	93.1%	70.5%	110%	90.1%	79.6%	78.5%	100%	101%	90.2%	
O=c1ccn(-c2ncnc3nc[nH]c23)cc1	92.1%	88.8%	97.5%	89.8%	113%	72.9%	80.4%	35.8%	97.1%	101%	101%	89.9%	68.8%	101%	79.6%	95.2%	115%	96.4%	3.23% (active)	
CC1CN(c2oc(-c3ccccc3)nc2C#N)CC(C)O1 (stereo unspecified)	112%	92%	99.1%	103%	99.7%	123%	99.4%	104%	99.6%	116%	99.7%	97.6%	102%	101%	104%	98.2%	99.1%	98.6%	103%	99.3%
C=C[C@@H]1C[C@@H]2Cc3c(C)cc(C)cc3N1O2	95%	95.5%	91.9%	91.2%	99.8%	45.6%	99.2%	95.1%	105%	100%	108%	89.8%	77%	113%	98.3%	93%	92.1%	96.6%	101%	104%
COc1cc2c(cc1OCCCN1CCN(CCCn3c4ccccc4c4ccccc43)CC1)N=C[C@@H]1CCCN1C2=O	-30.6% (active)	-80.4% (active)	-65.5% (active)	-66% (active)	-96.9% (active)	-80.5% (active)	-26.6% (active)	-37.5% (active)	-70.3% (active)	-98.8% (active)	-85.9% (active)	-50.1% (active)	-82.5% (active)	-69.3% (active)	-78.3% (active)	-87.8% (active)	-92.3% (active)	-91.3% (active)	-70.3% (active)	
